Rows were chosen to be rich in hits. Some 15% of all compounds tested hit in one or more screens of this group.
ALOX12 inh: Primary qHTS assay for inhibitors of human arachidonate 12S-lipoxygenase (ALOX12): Round 2; Polyunsaturated fatty acid lipoxygenase ALOX12 (Homo sapiens), P18054; Potency, µM (highest dose often 108 µM), for the others: at the highest dose activity change, negative = inhibition, actives largely listed as inhibitors; purified 12hLO, xylenol orange hydroperoxide absorbance; 1.1% of 580,000 active
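Purified human 12hLO at 150 nM in 25 mM Hepes, 0.01% Triton X-100, pH 7.0, preincubated 15 min at room temperature with compound. Reaction started with 40 uM arachidonic acid, 30 min at room temperature. Hydroperoxide measured by Fe-xylenol orange, 573/405 nm absorbance ratio.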
Gal4-VP16 FLuc: VP16 counterscreen qHTS for inhibitors of ROR gamma transcriptional activity; Drosophila S2 Gal4-VP16 UAS-luciferase, luminescence, 20 h; Potency, µM (top dose mostly 53.6 µM), inactives show at the highest dose activity, negative = inhibition, usual class: inhibitors; 3.5% of 310,000 active; AID 2546, 2010;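 further: Gal4-VP16 expression switched on by copper sulfate through the metallothionein promoter; nearly all actives have a fitted effect of over 50% in size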
TDP1 cell CPT: qHTS for Inhibitors of human tyrosyl-DNA phosphodiesterase 1 (TDP1): qHTS in cells in presence of CPT. 12% of 420,000 active. chicken DT40 Tdp1-/-;hTDP1 cells + 20 nM CPT, ATP luminescence, 48 h. Potency, µM (top dose mostly 46.2 µM), for the others: at the highest dose activity change, negative = growth inhibition, hits mostly inhibitors; further: nearly all actives have a fitted effect of over 55% in size
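Cell growth measured by CellTiter-Glo luminescence after a minimum 48 h, 37 C compound exposure with 20 nM CPT in Tdp1-knockout DT40 cells stably expressing hTDP1, seeded 400/well; qHTS titration format.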
RORg inh: qHTS for inhibitors of ROR gamma transcriptional activity; Drosophila S2 Gal4-RORgamma UAS-luciferase reporter, 20 h; Nuclear receptor ROR-gamma (Mus musculus), P51450; Potency, µM (doses to about 53.6 µM), without a hit: at the top dose activity change, negative = inhibition, actives largely listed as inhibitors; 5.4% of 310,000 active; AID 2551, 2010; further: nearly all actives have a fitted effect of over 60% in size
Target sequence (P51450 whole entry, looked up, the tested form may be a part): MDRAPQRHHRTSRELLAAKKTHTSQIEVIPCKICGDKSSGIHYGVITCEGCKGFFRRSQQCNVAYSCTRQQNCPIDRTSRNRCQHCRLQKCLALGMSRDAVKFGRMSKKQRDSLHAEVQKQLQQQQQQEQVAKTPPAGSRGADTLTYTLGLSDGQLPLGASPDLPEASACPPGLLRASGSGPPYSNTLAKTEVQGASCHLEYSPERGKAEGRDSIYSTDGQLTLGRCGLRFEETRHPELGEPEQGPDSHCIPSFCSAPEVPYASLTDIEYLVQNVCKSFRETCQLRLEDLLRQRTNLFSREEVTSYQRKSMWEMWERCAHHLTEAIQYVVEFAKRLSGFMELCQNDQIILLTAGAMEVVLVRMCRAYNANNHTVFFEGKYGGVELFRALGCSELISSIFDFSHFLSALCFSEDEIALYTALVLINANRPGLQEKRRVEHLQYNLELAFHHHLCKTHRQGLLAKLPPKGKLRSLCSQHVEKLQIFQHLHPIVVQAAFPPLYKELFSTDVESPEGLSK
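Drosophila Schneider cells stably carrying a metallothionein-driven Gal4 DBD–ROR gamma fusion and a UAS-Photinus luciferase reporter were exposed to compound for 1 hr, then induced with copper sulfate (700 uM final) for 20 hr at ambient temperature before luminescence reading.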
TDP1 cell noCPT: qHTS for Inhibitors of human tyrosyl-DNA phosphodiesterase 1 (TDP1): qHTS in cells in absence of CPT; Potency, µM (series often up to 46.2 µM), without a hit: at the top dose activity change, negative = growth inhibition, hits mostly inhibitors; DT40 Tdp1-/- hTDP1 cells, no CPT, ATP luminescence, 48 h; 15% of 420,000 active; further: nearly all actives have a fitted effect of over 55% in size
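Stably hTDP1-transfected Tdp1-null chicken DT40 cells were treated with library compounds minus camptothecin and grown for at least 48 hr at 37 °C, after which cellular ATP was quantified by luminescence.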
ELG1 DNA repair: qHTS screen for small molecules that inhibit ELG1-dependent DNA repair in human embryonic kidney (HEK293T) cells expressing luciferase-tagged ELG1. HEK293T ELG1-luciferase reporter, luminescence, 16 h; DNA damage induced by 5-fluorouridine. Potency, µM (series often up to 46.1 µM), without a hit: at the highest dose activity change, negative = inhibition, usual class: inhibitors. 2.3% of 330,000 active; further: nearly all actives have a fitted effect of over 55% in size
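In this reporter screen, reduction of luminescence relative to DMSO vehicle indicated activity. Compounds and 5-fluorouridine were added together to 2,000 cells per well, incubated for 16 hr at 37 °C, then developed with ONE-Glo.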
* hit, by the source's call; ! = a repeat was not active; [ ] = another dose, or the depositor's remark. The call rests on the fitted dose curve; in most records, active means well fitted curve in the direction sought with a large enough effect; inconclusive means small, poorly fitted or top-dose-only effect, or another doubt; inactive means no such curve, though single readings can be large; an effect the other way counts as inactive or inconclusive. On the % scale 0 is the no-effect control and ±100 the full control effect; potency means the concentration at half of the fitted maximal effect.

For Cc1cc(C)n(CCNC(=O)c2ccc3c(c2)[nH]c(=O)n3C2CCC(O)CC2)n1 (stereo not drawn) the results were ALOX12 inh 92%.
Cc1ccc2onc(CC(=O)N3CCN(c4ccc(F)cc4)CC3)c2c1 was read as ALOX12 inh -17%, TDP1 cell CPT 15µM* and TDP1 cell noCPT inconclusive.
`CC(=O)C1=C(C)NC(SCC(=O)c2ccc(C)cc2)=C(C#N)C1c1ccco1` (stereo not drawn) gave Gal4-VP16 FLuc 2.8µM*, RORg inh inconclusive and ELG1 DNA repair inconclusive.
Screening CCC(C)c1ccccc1NC(=O)c1cccnc1 (stereo not drawn) returned ALOX12 inh -3%, Gal4-VP16 FLuc 11%, TDP1 cell CPT -2%, RORg inh 11µM*, TDP1 cell noCPT -8% and ELG1 DNA repair 13%.
COCc1nc(C2CCCN(C(=O)c3ccccc3F)C2)no1 (stereo not drawn) was read as ALOX12 inh 8%.
`O=C(C[C@@H]1C/C=C\C[C@H](NC(=O)OCC2c3ccccc3-c3ccccc32)C(=O)OC[C@@H]2CCCN2C1=O)N[C@@H](CO)Cc1ccccc1` gave ALOX12 inh -7%, TDP1 cell CPT 18µM*, TDP1 cell noCPT 18µM* and ELG1 DNA repair inconclusive.
For CCCCCCCCCCCCC the results were ALOX12 inh 17%[176 µM].
For CCC(=O)c1cc(F)c(N2CCN(S(=O)(=O)c3ccc(C)cc3)CC2)cc1C the results were ALOX12 inh 19%, Gal4-VP16 FLuc -11%, TDP1 cell CPT inconclusive, RORg inh inconclusive, TDP1 cell noCPT 21µM* and ELG1 DNA repair inconclusive.
`CCCN(C(=O)Cn1cnc2onc(-c3ccc(F)cc3)c2c1=O)c1cccc(Cl)c1` gave ALOX12 inh -25%, TDP1 cell CPT inconclusive and TDP1 cell noCPT inconclusive.
For O=C(NCc1ccccc1)C1C(c2ccc3c(c2)OCO3)=Nc2ccccc2N1C(=O)c1ccccc1 (stereo not drawn) the results were ALOX12 inh -5%, TDP1 cell CPT 23µM* and TDP1 cell noCPT 15µM*.
`COc1ccc(-c2noc(-c3cccn3CC(=O)Nc3cccc(Cl)c3C)n2)cc1F` gave ALOX12 inh 4%.
For Nc1c2c(=O)oc(-c3ccccc3)cc2nn1-c1ccccc1 the results were ALOX12 inh -10%, Gal4-VP16 FLuc 13%, TDP1 cell CPT 26µM*, RORg inh 5%, TDP1 cell noCPT inconclusive and ELG1 DNA repair inconclusive.
For C=CCOc1c(Cl)cc(CNCCCN2CCOCC2)cc1OC the results were ALOX12 inh inconclusive, Gal4-VP16 FLuc 0%, TDP1 cell CPT 23µM*, RORg inh -17%, TDP1 cell noCPT -77% and ELG1 DNA repair -26%.
Screening CCc1ccc(S(=O)(=O)c2cn(Cc3ccccc3)c3cc(N4CCCC4)c(F)cc3c2=O)cc1 returned ALOX12 inh -12%, TDP1 cell CPT inconclusive and TDP1 cell noCPT inconclusive.
Cn1c(=O)c2c(nc(N3CCN(c4ccccc4)CC3)n2CCCc2ccccc2)n(C)c1=O was read as ALOX12 inh 41%, Gal4-VP16 FLuc 3%, TDP1 cell CPT 8.2µM*, RORg inh 20%, TDP1 cell noCPT 6.5µM* and ELG1 DNA repair inconclusive.
Screening CC(=O)c1cccc(-c2cnc3c(NC=O)cc(-c4ccc(C(=O)N5CCOCC5)cc4)cn23)c1 returned ALOX12 inh -6%, TDP1 cell CPT inconclusive and TDP1 cell noCPT inconclusive.
For Cc1ccc(S(=O)(=O)c2c(C)c(C)n(Cc3ccco3)c2N)cc1 the results were ALOX12 inh 45µM*.
`COc1ccc(-c2cc(C(=O)N3CCN(c4ccccc4)CC3)no2)cc1` gave ALOX12 inh 1%, Gal4-VP16 FLuc -10%, TDP1 cell CPT 18µM*!, RORg inh 0%, TDP1 cell noCPT 21µM*! and ELG1 DNA repair inconclusive.
Cc1nnc2c(N3CCN(C(=O)c4ccco4)CC3)nc3ccccc3n12 was read as ALOX12 inh -1%, Gal4-VP16 FLuc -11%, TDP1 cell CPT inconclusive, RORg inh 3%, TDP1 cell noCPT inconclusive and ELG1 DNA repair 7%.
`COc1ccc(C(=O)Nc2cc(C(C)=O)c(C)oc2=O)cc1` gave ALOX12 inh inconclusive, Gal4-VP16 FLuc inconclusive, TDP1 cell CPT -10%, RORg inh 11µM*, TDP1 cell noCPT inconclusive and ELG1 DNA repair inconclusive.
Screening COc1cc(CN(C(=O)c2cccc(NC(C)=O)c2)C2CC2)ccc1OC(F)F returned ALOX12 inh -5%.
`O=C(Nc1cccc(F)c1)N1C[C@@H]2C[C@H](C1)c1c(-c3cc4ccccc4s3)ccc(=O)n1C2` gave ALOX12 inh 1%.
`Cc1ccc(S(=O)(=O)N(C)C2CCCc3ccccc32)cc1` (stereo not drawn) gave ALOX12 inh 15%[176 µM].
`CSCCC(=O)NCCc1ccsc1` gave ALOX12 inh -3%.
Screening Oc1ccc(C2C(c3ccccc3)=NN=C(c3ccc(Cl)cc3)N2O)c(O)c1 (stereo not drawn) returned ALOX12 inh 32µM*, Gal4-VP16 FLuc -16%, TDP1 cell CPT -15%, RORg inh 31%, TDP1 cell noCPT -23% and ELG1 DNA repair 13%.
For COc1ccc(-c2noc(CC3CCN(C(=O)c4cc(Cl)ccc4F)CC3)n2)cc1 the results were ALOX12 inh 15%.
Screening O=C(CC(SCCO)c1ccc2c(c1)OCO2)c1cccs1 (stereo not drawn) returned ALOX12 inh -10%, Gal4-VP16 FLuc 6%, TDP1 cell CPT 12µM*, RORg inh inconclusive, TDP1 cell noCPT 12µM* and ELG1 DNA repair inconclusive.

Screening data deposited in PubChem by National Center for Advancing Translational Sciences (NCATS).
